Assay results from PubChem BioAssay AID430 (Sanford-Burnham Center for Chemical Genomics, 2006).
Hit rate of the full screen: of about 63,000 compounds, about 1,100 (1.7%) were called active. The sample as a whole holds a higher share of actives than the screen did. Potency and affinity values are given separately. Values without a mark were called inactive. Cut-off read from the data, not from the text of the source: active = cytotoxicity above about 50%; inactive = the rest.

test: HPDE-C7 pancreatic duct cell viability loss – fluorescence, HTS (AID 430); conditions: HPDE-C7 pancreatic duct cells viability, at 10 µM, active compounds read high;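 note: cells exposed to compound for 48 hours before viability readout; 0% = vehicle and 100% = reference cytotoxic drug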

| SMILES | cytotoxicity |
| --- | --- |
| CCOC(=O)CN1C(=O)C(O)=C(C(C)=O)C1c1ccccc1 (centres undefined) | -3.4% |
| COC(=O)CN1C(=O)CC(C)(C)S(=O)c2ccccc21 (centres undefined) | -9.1% |
| CC(=O)C1=C(O)C(=O)N(Cc2ccco2)C1c1ccccc1 (centres undefined) | -10.9% |
| CC1=CCC(C(C)(C)NC(=O)c2ccccc2)C/C1=N\O (centres undefined) | -14.7% |
| CCOC(=O)COc1cccc2c(=O)n(CC(=O)NCc3ccc4c(c3)OCO4)ccc12 | 60.6% (active) |
| NC1=NC(c2ccc(F)cc2)n2c(nc3ccccc32)N1 (centres undefined) | -3.6% |
| O=C(NCCCn1ccnc1)c1cn(-c2ccccc2)nc1-c1ccccc1 | -1.6% |
| CC(=O)O[C@H]1C(=O)[C@]2(C)[C@H]([C@H](OC(=O)c3ccccc3)[C@]3(O)C[C@H](OC(=O)[C@H](O)[C@@H](NC(=O)c4ccccc4)c4ccccc4)C(C)=C1C3(C)C)[C@]1(OC(C)=O)CO[C@@H]1C[C@@H]2O | 72% (active) |
| CCOC(=O)Cn1c(=O)n(Cc2ccco2)c(=O)c2ccc(C(=O)NCCc3ccccc3)cc21 | 7.2% |
| O=C(Cc1cn2ccsc2n1)Nc1nc2c(s1)CN(Cc1ccccc1)CC2 | -4.7% |
| COc1ccccc1NC(=O)c1cc(Sc2nncn2C)nc2ccccc12 | 4.7% |
| Cc1ccc(S(=O)(=O)c2c(C)nn(C(C)(C)C)c2OC(=O)c2ccco2)cc1 | 14.5% |
| O=C(c1cc2ccccc2cc1OCC(O)CN1CCCCC1)N1CCCCC1 (centres undefined) | -0.7% |
| O=C(CSc1ncnc2c1oc1ccccc12)Nc1cccc(C(F)(F)F)c1 | 2.9% |
| COC(=O)CS(=O)(=O)c1nnc([C@H](Cc2ccccc2)NC(=O)OC(C)(C)C)o1 | -7.1% |
| CCOc1ccccc1N1CC(O)=C(c2nc3ccccc3s2)C1=N | 65.2% (active) |
| CCOc1ccc(CCNC(=O)CCN2C(=O)COc3ccccc32)cc1OCC | -19.6% |
| O=C(COC(=O)C1(c2ccccc2F)CCCC1)NC1CCS(=O)(=O)C1 (centres undefined) | -14.8% |
| O=C(CC1c2ccccc2Oc2ccccc21)NCc1ccco1 | -3.4% |
| Cc1cccc(Cn2cnc3c(nnn3Cc3ccc(F)cc3)c2=O)c1 | 1.3% |
| CCOC(=O)c1[nH]c(C)c(C(=O)Nc2cc(Cl)ccc2C)c1C | 60.6% (active) |
| CC1(C)C2CC=C(/C=N/n3cnnc3)C1C2 (centres undefined) | -4.1% |
| CSCCC(C(=O)Nc1ccc2c(c1)OCO2)N1C(=O)c2ccccc2C1=O (centres undefined) | 0.6% |
| O=C(O)c1ccc(S(=O)(=O)c2ccc3c(c2)C(=O)N(CC2CCCO2)C3=O)cc1 (centres undefined) | -5.6% |
| CC(C)N1CC(C(=O)Nc2nc3ccccc3s2)CC1=O (centres undefined) | -0.4% |

| SMILES | cytotoxicity |
| --- | --- |
| CCOC(=O)Cn1c(-c2nonc2NC(=O)c2ccccc2F)nc2ccccc21 | 41.5% |
| COc1ccccc1-c1cc(-c2cc(Cl)ccc2O)n[nH]1 | -8% |
| COc1cccc(N2CC(O)=C(c3nc4ccccc4c(=O)[nH]3)C2=N)c1 | 54.2% (active) |
| COc1ccc(C(c2nnnn2CCc2ccccc2)N2CCN(C3CCCC3)CC2)cc1 (centres undefined) | -6.9% |
| CCCCOC(=O)c1ccc(NC(=O)c2ccoc2C)cc1 | 3.4% |
| CC1Cc2cc(-c3csc(NC(=O)Cc4cccs4)n3)ccc2N1S(C)(=O)=O (centres undefined) | 56.2% (active) |
| O=C(CCSc1ccccc1)Nc1ccc(S(=O)(=O)N2CCOCC2)cc1 | 1.8% |
| COc1ccc(/C(O)=C2\C(=O)C(=O)N(c3cc(C)on3)C2c2ccccc2OC)cc1 (centres undefined) | -1.9% |
| Cc1[nH]c2ccc(-c3nnc(SCC(=O)c4ccc(F)cc4)o3)cc2c1C | 1.7% |
| CCOC(=O)N1CCN(C(=O)CSc2nnc(-c3ccc(C(C)(C)C)cc3)o2)CC1 | 2.6% |
| CCOCCCn1c(=S)[nH]c2cc(C(=O)N3CCC(C(N)=O)CC3)ccc2c1=O | 0.3% |
| COc1cccc(C=Nc2cc(C)on2)c1O | -3.2% |
| O=C(c1cc2sccc2n1Cc1ccccc1)N1CCc2ccccc21 | 9.3% |
| O=C(Cn1cnc2ccccc2c1=O)c1ccc2c(c1)OCCO2 | -6.3% |
| O=C(CCN1c2ccccc2Sc2ccccc21)OCc1nnc(-c2ccccc2)o1 | 5.5% |
| CC(=NC1CCCC1)c1c(C)[nH]n(-c2nc3ccccc3s2)c1=O | -9.3% |
| COc1ccc2sc(C)nc2c1NC(C)=O | -5.3% |
| CC(C)c1cc(C(=O)Nc2cccc(Cl)c2)no1 | 1.6% |
| c1ccc(CCc2nc(-c3cccnc3)no2)cc1 | -9.2% |
| CN(C)c1ccc(-c2nn3c(-c4ccccc4Cl)nnc3s2)cc1 | 63.8% (active) |
| Cc1ccc2c(c1)NCCO2 | 5.4% |
| CCOC(=O)N1CCN(C(=O)c2ccc3c(c2)sc2nc(-c4ccc(OC)cc4)cn23)CC1 | 12.1% |
| CC1(C)Cc2nc3oc4c(=S)nc[nH]c4c3cc2CO1 | -4.7% |
| CCOC(=O)CNC(=O)CSc1nc2cccnc2n1C | -7.9% |
| OCCNc1ncnc2c1c(-c1ccccc1)c(-c1ccccc1)n2Cc1ccco1 | 37.5% |

| SMILES | cytotoxicity |
| --- | --- |
| COCCN(CCOC)C(=O)CCn1c(=O)oc2ccccc21 | -0.2% |
| CNC(=O)CCn1nc(-c2ccc(Cl)cc2)c2ccccc2c1=O | 10.8% |
| COc1ccccc1N1CCN(C(=O)c2ccc(CS(=O)(=O)c3ccccc3OC)o2)CC1 | -8.2% |
| CC(=O)N(CC(=O)Nc1nn(-c2ccccc2)nc1C(N)=O)Cc1ccccc1 | -8.2% |
| Cn1c(=Nc2ccc(N3CCOCC3)cc2)ccc2ccccc21 | 0.9% |
| CC1Cc2ccccc2N1C(=O)Cn1nnc(-c2ccccc2NC(=O)C2CCC2)n1 (centres undefined) | -11.1% |
| Cc1nnc(NC(=O)c2ccc(S(=O)(=O)N3CCCCCC3)cc2)o1 | 7.5% |
| CCOc1ccc2[nH]c(=O)c(CN(Cc3cccs3)C(CC)c3nnnn3C(C)(C)CC)cc2c1 (centres undefined) | 59% (active) |
| COc1ccc(-c2nsc3c(N4CCN(S(=O)(=O)c5ccccc5)CC4)ncnc23)cc1 | 55.2% (active) |
| Cc1nnc2sc(-c3csc4c3CCCC4)nn12 | -4.3% |
| CCS(=O)(=O)n1nc(-c2ccccc2)cc1N | 1% |
| CCOC(=O)c1ccc(NC(=O)c2cccc(S(=O)(=O)N3CCOCC3)c2)cc1 | 20.1% |
| O=C(CN1CCCC1)N1c2ccccc2Sc2ccccc21 | -13.6% |
| CCOC(=O)c1[nH]c(C)c(C(=O)NC(C)CC)c1C (centres undefined) | 1.4% |
| COc1ccccc1N1CCN(CC(=O)Nc2cc(C)nn2-c2nc(C)cc(C)n2)CC1 | 52.4% (active) |
| CCCCCCC1CC(CSc2ncn[nH]2)OC1=O (centres undefined) | 6.8% |
| CC12CN3CC(C)(CN(C1)C3c1cc3ccccc3[nH]1)C2=O (centres undefined) | 14.8% |
| Cc1ccc(-n2c(=O)cc(N3CC(C)CC(C)C3)[nH]c2=O)cc1 (centres undefined) | -15.2% |
| O=S(=O)(c1ccccc1)C1(S(=O)(=O)c2ccccc2)CCCC1 | -3.4% |
| COc1ccc(-n2c(Cc3cccn3C)nnc2SCC(=O)Nc2cc(Cl)ccc2OC)cc1 | -0.9% |
| NC(=O)c1cc(-c2ccccc2)nc(N2CCOCC2)n1 | 11.3% |
| O=C(O)c1ccccc1C(=O)N1CCN(c2cccc(Cl)c2)CC1 | 6.7% |
| O=c1c2ccccc2nc(SCc2nnc(-c3ccccc3Br)o2)n1Cc1ccco1 | 14.1% |
| COCCNc1ncnc2c1cnn2-c1ccc(Cl)cc1 | 4.6% |
| O=C(O)c1cnn2c1NC(c1ccc(F)cc1)CC2C(F)(F)F (centres undefined) | -9.5% |

| SMILES | cytotoxicity |
| --- | --- |
| CCc1nnc(NC(=O)CSc2nnc(-c3ccccc3O)n2-c2ccc(C)cc2C)s1 | 73.5% (active) |
| Cc1csc(NC(=O)C2CCC(C)(C(=O)O)C2(C)C)n1 (centres undefined) | -12.1% |
| COc1ccc(NC(=O)c2cnc3ccccn3c2=O)c(OC)c1 | 1% |
| CC(=O)C1=C(C)NC(SCC(=O)c2ccc(Cl)cc2Cl)=C(C#N)C1c1ccco1 (centres undefined) | 40.9% |
| Cc1cccc(OCCC(=O)Nc2ccc(S(=O)(=O)N3CCCC3)cc2)c1 | -7% |
| Cc1cc(C(=O)Nc2nc3c(s2)CCCC3)cs1 | -5.9% |
| OCc1ccnc2c(O)cccc12 | -13.3% |
| O=C(C1=C(O)C(=O)N(c2ncccn2)C1c1ccc(Cl)c(Cl)c1)c1ccco1 (centres undefined) | 7.8% |
| COc1ccc(Cn2c3nc4ccccc4nc3c3c(=O)n(Cc4ccco4)cnc32)cc1 | 20.7% |
| COc1ccc(-c2cc(C(F)(F)F)nc(SCC(=O)Nc3cc(C)on3)n2)cc1 | -21.7% |
| COc1ccc(S(=O)(=O)N(CC(N)=O)C2CCCCC2)cc1Cl | -13.6% |
| CCCS(=O)(=O)N1CCCC(C(=O)N2CCC(Cc3ccccc3)CC2)C1 (centres undefined) | 0.4% |
| O=C(c1ccco1)N1CCN(S(=O)(=O)c2cccs2)CC1 | -11.8% |
| CCOC(=O)c1sc(NC(=O)CCSC)nc1C | 26.2% |
| COc1ccc(-c2oc3ncnc(NCCCN4CCOCC4)c3c2-c2ccc(OC)cc2)cc1 | 67.3% (active) |
| CCOC(=O)c1[nH]c(C)c(C(=O)Nc2cccc(Cl)c2C)c1C | 43.9% |
| COc1cccc(C(=O)Nc2nnc(-c3ccc(F)cc3)o2)c1 | 31% |
| Cc1ccccc1N(C)S(=O)(=O)c1ccc2[nH]cc(C(=O)NCC3CCCO3)c(=O)c2c1 (centres undefined) | -13.7% |
| COc1ccc(C(=O)N(Cc2nc(-c3ccc(C)cc3)no2)C2CCCCC2)cc1OC | 9.2% |
| O=C(Cc1cccs1)NCc1ccco1 | 5.7% |
| COc1ccc(-n2nnnc2SCC(=O)c2cc3ccccc3o2)cc1 | -1.1% |
| CCC(=O)Nc1c(C#N)c2nc3ccccc3nc2n1C1CCCCC1 | 2% |
| O=C(Cn1c(=O)[nH]c2ccsc2c1=O)N1CCN(c2ccc(F)cc2)CC1 | 9.5% |
| O=C(CSc1nnc(-c2ccccc2Br)o1)N1CCN(C(=O)c2ccco2)CC1 | -13.5% |
